Laboratory results taken from PubChem BioAssay (NCI).
The panel holds about 83,000 compounds, 20% with a hit somewhere; the sample as a whole holds those more often.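 How to read the values: 0–100, growth inhibition (40 = 60% inhibited); 0, no net growth; -100 to 0, cell death (-40 = 40% of starting cells died; -100 = all dead).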 Values without a mark were called inactive. The source made the active and inactive calls. Rule for the calls: active = growth percent below 10; inactive = the rest.

The compounds below were run on HCC-2998 colon (assay: NCI-60 one-dose screen, 48 h (100 = growth as untreated, 0 = no growth, -100 = all killed)). Conditions: 10 µM unless noted.

SMILES	growth
COc1ccc(Cn2nc(-c3ccccc3)c3c2CCc2cnoc2-3)cc1	67.4%
CCCN=C(N)c1ccc(NC(=O)c2ccc(C(=O)Nc3ccc(C(N)=NCCC)cc3)cc2)cc1	109%
O=S(=O)(c1cccc(NC2=Nc3cccc4cccc2c34)c1)N1CCCC1	79.5%
COc1cc2c(cc1[N+](=O)[O-])-c1ccc([N+](=O)[O-])cc1/C2=N\O	106%
COc1cccc(/C=C2\COc3ccc(-c4ccccc4)cc3C2=O)c1	19.4%
Cc1ccc(C2CC(c3cccc(Nc4ccncc4)c3)=NN2c2ccccc2)cc1 (stereo not drawn)	-92.2% (active)
Cn1c2c(Cl)c(Cl)ccc2c2cc(N)[nH]c(=O)c21	85%
O=S(=O)(c1ccc(N/N=C\c2ccccc2)cc1)c1ccc(N/N=C/c2ccccc2)cc1	66.4%
OC1(c2ccc(Cl)c(C(F)(F)F)c2)CCN(CCCC(c2ccc(F)cc2)c2ccc(F)cc2)CC1	-97.2% (active)
N#Cc1ccc(-c2ccc3c(c2)NC(=O)/C3=C\c2ccc[nH]2)cc1	58.5%
C=C(C)[C@@H]1CC[C@]2(C(=O)NCC(=O)OC)CC[C@]3(C)[C@H](CC[C@@H]4[C@@]5(C)Cc6c([nH]c7ccccc67)C(C)(C)[C@@H]5CC[C@]43C)[C@@H]12	103%
O=C(Nc1nc2ccc(S(=O)(=O)Nc3ccc(C4(C(F)(F)F)CC4)cc3)cc2[nH]1)c1cnccn1	63.4%
C=Cc1cc[n+](CCCCCCCCCCCC)cc1	110%
